esBAF inh = SWI/SNF esBAF complex inhibition; mouse ES cells, Bmi1-luciferase knock-in reporter, 24 h; 100% = twice the neutral-well signal; reporter increase, % at 12.5 µM; hit rate 2% among 350,000; AID 602393; in the data active means activation above about 40%; inconclusive means no clear call, values can overlap the other calls;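 further: a rise in the Bmi1 reporter signal indicates esBAF inhibition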
HSF1 inh = HSF1 inhibition. AID 2098. activity change, negative = inhibition, % at 7.5 µM (by protocol). NIH3T3-HGL HSE-luciferase, MG132-induced, luminescence 8 h; hits give low values. hit rate 0.77% among 300,000;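 active means more than half of replicate wells show activity change below -50%, luminescence cut by over half; inconclusive means some wells, but at most half, below -50%; inactive means no replicate well below -50%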;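 further: luciferase reports HSF-1 transcriptional activity via heat shock element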
HSF1 activator = increases HSF-1 driven luciferase reporter signal | NIH3T3-HGL HSF-1 luciferase reporter, MG132, 8 h; 100% = twice DMSO control signal | activation, % at 9 µM | hit rate 1.7% among 300,000 | AID 504408;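 active means mean replicate activation of at least 50% with a set share of replicates each reaching 50%; inconclusive means only one of those two conditions met; inactive means mean below 50% and too few replicates reaching it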
Vif imaging = blocks HIV Vif function; HEK293T cells, Vif self-association by quenched fluorescence, imaging, 24 h; hit rate 0.35% among 340,000; inhibition, % at 7.49 µM; in the data active means inhibition above about 50%, passing the limit was not always enough; inconclusive means no clear call, values can overlap the other calls; inactive means below about 31%
Large screens that a line does not name were inactive. This is a sample that favours compounds with a hit; in the whole collection about 3.4% have one here.

CCNc1c(N)c(=O)oc2ccccc12	none
COc1ccccc1/C=N/Nc1nccnc1Cl	esBAF inh 41.7
COc1cc(N2CCCC2)c(OC)cc1/C=C(/C#N)c1ccc(F)cc1	Vif imaging 63.1
O=C1CC(N(O)C2CC(=O)N(Cc3ccccc3)C2=O)C(=O)N1Cc1ccccc1 (centres undefined)	HSF1 activator 57
CC(=O)Oc1ccc(-c2cccc(C(=O)OCC(=O)N(C)c3ccccc3)c2)cc1	HSF1 activator 90 (no result: esBAF inh)
O=[N+]([O-])c1ccccc1N/N=C/c1c[nH]c2ccccc12	esBAF inh 43.4, HSF1 activator 150.2 (no result: Vif imaging)
CCN(CCCNC(=O)CCCN1C(=O)COc2ccc(C)cc21)c1cccc(C)c1	HSF1 activator 101
Oc1cccc2ccc(/C=C/c3ccccc3Cl)nc12	none
Cc1ccc(C)c(NC(=O)CSc2nccn2Cc2ccco2)c1	esBAF inh 56
Cc1cc(C)n(CC(O)COc2ccc(Cl)cc2Cl)n1 (centres undefined)	esBAF inh 52, HSF1 activator 64
NNC(=O)c1ccc([N+](=O)[O-])c(CS(=O)(=O)c2ccc(Cl)cc2)c1	HSF1 activator 57 (no result: esBAF inh)
COc1cc(/C=C/C(=O)O)ccc1S(=O)(=O)N1CCCc2ccccc21	Vif imaging 96 (no result: esBAF inh)
O=C1c2ccccc2C(Nc2ccc3c(c2)OCCO3)N1Cc1ccc2c(c1)OCO2 (centres undefined)	HSF1 inh -64
CC(=O)N(C)C[C@H]1Oc2cc(C#CC(C)C)ccc2S(=O)(=O)N([C@@H](C)CO)C[C@H]1C	none (no result: HSF1 inh, HSF1 activator, Vif imaging)
N#Cc1c(N2CCCC(O)C2)nc(N)c2c(N)nc3c(c12)CC(=O)N3C12CC3CC(CC(C3)C1)C2 (centres undefined)	none (no result: Vif imaging)
CCOC(=O)C1CCN(C(=O)COc2ccc(Br)cc2Br)CC1	none
Cc1ccc(C)c(OCc2cc(C(=O)N3CCOCC3)no2)c1	esBAF inh 50
Cc1ccc(N=Cc2nc(-c3ccco3)oc2O)cc1	esBAF inh 48
COc1ccc(C(=O)NC(=S)NC(C)(C)C)cc1Br	esBAF inh 59
C[C@H](C(=O)N(C)C[C@@H]1OCc2ccccc2-c2ccccc2C(=O)N([C@H](C)CO)C[C@@H]1C)c1ccccc1	none (no result: HSF1 inh, HSF1 activator, Vif imaging)
CCOC(=O)c1cccc(-c2c(-c3ccccc3)ncc3cc(OC)c(OC)cc23)c1	esBAF inh 67 (no result: HSF1 inh, HSF1 activator)
C[C@@H]1CCCCO[C@H](CN(C)C(=O)Nc2ccc3c(c2)OCO3)[C@@H](C)CN([C@H](C)CO)C(=O)c2cc(NC(=O)c3ccncc3)ccc2O1	none (no result: HSF1 inh, HSF1 activator, Vif imaging)
CC(Sc1nnnn1C)C(=O)Nc1ccc(Oc2ccccc2)cc1 (centres undefined)	HSF1 inh -68
Cc1cccc(/C=C/c2nc3ccccc3c(=O)[nH]2)c1	none (no result: esBAF inh)
CN1CCN(c2ccc(-c3ccc4ccccc4n3)cc2)CC1	HSF1 inh -90 (no result: esBAF inh)
Cn1cnc(CCNC(=O)C[C@H]2CC[C@H]3[C@@H](COC[C@@H](O)CN3C(=O)C3CCCC3)O2)c1	none (no result: HSF1 inh, HSF1 activator, Vif imaging)
COc1ccc(OCc2cc(C(=O)N3CCN(CC(=O)N(C)C)CC3)no2)c(Cl)c1	none
C[C@H](CO)N1C[C@H](C)[C@@H](CN(C)C(=O)CN(C)C)Oc2ncc(-c3ccccc3F)cc2C1=O	none (no result: HSF1 inh, HSF1 activator, Vif imaging)
COc1cc(Cl)c(C)cc1NC(=O)c1ccc2c(SCC(=O)O)c3c(nc2c1)CCCC3	none (no result: esBAF inh)
O=C(CNC(=O)C1CCCCC1)OCC(=O)c1ccc(Br)cc1	HSF1 activator 65
Cc1ccc(-c2nc3ccc([N+](=O)[O-])cc3[nH]2)cc1	HSF1 activator 61 (no result: esBAF inh)
CC(=O)Nc1cccc(NC(=O)c2cc(-c3cccnc3)nc3ccc(Cl)cc23)c1	none (no result: esBAF inh)
COc1ccc(/C=N/NC(=O)c2c(C)n(C)c3ccc(OC)cc23)c(OC)c1	none (no result: esBAF inh)
CCC(=O)Nc1ccc2c(c1)C(=O)N(C)C[C@@H](OC)[C@H](C)CN(CC1CC1)[C@@H](C)CO2	none (no result: HSF1 inh, HSF1 activator, Vif imaging)
CC=Cc1ccc2n(c1=O)C[C@@H]1[C@@H](CO)[C@H](C(=O)N3CCc4ccccc4C3)N(C(=O)C3CC3)[C@H]21 (mixture of isomers)	none (no result: HSF1 inh, HSF1 activator, Vif imaging)
CCOCCCN(C(=O)c1snc(C(N)=O)c1N)C(C(=O)NCCC(C)C)c1ccc(F)cc1 (centres undefined)	HSF1 activator 53
O=C(CCc1c[nH]c2ccccc12)NCCc1ccc(Cl)cc1	HSF1 activator 54.8
CCOCCCNC(=O)c1ccccc1OC1CCN(S(C)(=O)=O)CC1	none (no result: esBAF inh)
COc1ccccc1Nc1nc2ccccc2n2cnnc12	none
Cn1c(N)c(C(=O)Nc2ccc(-c3ccccc3)cc2)sc1=S	HSF1 inh -52 (no result: esBAF inh)
C[C@@H]1CCCCO[C@H](CN(C)C(=O)Cc2ccccc2)[C@H](C)CN([C@H](C)CO)C(=O)c2cc(NC(=O)CCC(F)(F)F)ccc2O1	none (no result: HSF1 inh, HSF1 activator, Vif imaging)
O=C(CSc1nc2ccccc2[nH]1)NCc1ccccc1	esBAF inh 43.4

Screening data (PubChem)
